CYP2C9 inh: blockers of cytochrome P450 2C9 activity – biochemical, luminescence, ADME assay, primary screen; 96,000 compounds, 20% hits; inhibition, % at 5 µM; CYP2C9 Supersomes, luciferin-H conversion; P11712; AID 777, 2007;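 active = blocking of liver enzyme CYP2C9 beyond about 50% at 5 µM, limit read from the data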
CYP2C19 activ: human CYP2C19 activators, primary screen, biochemical, luminescence. Cytochrome P450 2C19 (Homo sapiens), P33261. recombinant CYP2C19, luciferin-H EGE luminescence; hits give high values; 0 = fully inhibited enzyme, 1 = untreated enzyme. activation factor at 5 µM. 96,000 tested, under 10 active. AID 1025, 2008;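 active = activation factor of at least 2 at 5 µM in the primary screen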;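 also: 0 = wells with 2.5 mM tranylcypromine and 1 = vehicle-only wells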
CYP2C9 activ: human CYP2C9 activators, primary screen, biochemical, luminescence | Cytochrome P450 2C9 (Homo sapiens), P11712 | recombinant CYP2C9, luciferin-H conversion; hits give high values; factor 1 = untreated enzyme, 0 = blocked | activation factor at 5 µM | 96,000 compounds, 1.4% hits;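 active = activation factor of 2 or more for CYP2C9 at a 5 µM dose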;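 also: 0 = sulfaphenazole-blocked wells and 1 = vehicle-only wells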
CYP2C19 inhib: blockers of cytochrome P450 2C19 activity – biochemical, luminescence, ADME assay, primary screen. P33261. CYP2C19 Supersomes, luciferin-H EGE luminescence, 30 min. inhibition, % at 5 µM. 96,000 compounds, 21% hits;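 active = CYP2C19 inhibition above a set limit at 5 µM in the primary screen, cut at about 50% in these data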;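 also: plate controls were negative control wells for no effect and 2.5 mM tranylcypromine positive control for full effect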
hDAT+cocaine: changed hDAT dopamine uptake under cocaine IC80, either direction, primary screen, cocaine antagonist project, cell-based, LLC-PK1 hDAT, [14C]-dopamine uptake, MLSMR; Sodium-dependent dopamine transporter (Homo sapiens), Q01959; LLC-PK1 hDAT cells, [14C]-dopamine uptake with cocaine IC80; actives deviate in either direction; B-score at 10 µM; 110,000 compounds, 1.3% hits;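 active = Z score or B-score, a plate-position-corrected score, falls beyond the plate's 99.7% confidence bounds, in either direction; inactive = both scores lie inside the 99.7% bounds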;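 also: scored against the spread of the other compound wells on the same plate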
Target sequence (Q01959 whole entry, looked up): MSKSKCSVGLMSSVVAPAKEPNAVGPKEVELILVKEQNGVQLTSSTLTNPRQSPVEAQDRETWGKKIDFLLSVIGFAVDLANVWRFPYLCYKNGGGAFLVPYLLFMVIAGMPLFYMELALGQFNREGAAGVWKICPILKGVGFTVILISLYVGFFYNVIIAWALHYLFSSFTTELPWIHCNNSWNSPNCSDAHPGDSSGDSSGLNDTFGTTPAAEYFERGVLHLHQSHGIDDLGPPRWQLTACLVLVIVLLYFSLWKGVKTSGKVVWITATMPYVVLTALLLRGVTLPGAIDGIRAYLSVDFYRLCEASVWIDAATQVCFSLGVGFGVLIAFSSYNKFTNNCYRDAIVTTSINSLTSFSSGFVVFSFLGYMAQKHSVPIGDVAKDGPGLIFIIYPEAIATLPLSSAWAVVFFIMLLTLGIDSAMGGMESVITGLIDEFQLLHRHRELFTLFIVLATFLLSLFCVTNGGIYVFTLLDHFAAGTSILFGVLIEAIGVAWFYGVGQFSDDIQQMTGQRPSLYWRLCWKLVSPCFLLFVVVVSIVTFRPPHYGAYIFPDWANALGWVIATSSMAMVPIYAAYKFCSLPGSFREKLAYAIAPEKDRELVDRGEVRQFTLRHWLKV
D1 allo mod: D1 CRE-luciferase signal change, two-sided – cell-based, HEK293 D1, dopamine EC30, D1 allosteric modulator project, primary screen | D(1A) dopamine receptor (Homo sapiens), P21728 | dopamine EC30 potentiation; actives deviate in either direction | B-score at 10 µM | 58,000 compounds, 5.9% hits;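 active = luminescence count or its row- and column-corrected plate score outside the 99.7% band of the plate's sample wells, on either side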
* marks the source's active call; other numbers are inactive results; x = no result given. Rows were chosen to be rich in hits. Some 28% of all compounds tested hit in one or more screens of this group.

SMILES	CYP2C9 inh	CYP2C19 activ	CYP2C9 activ	CYP2C19 inhib	hDAT+cocaine	D1 allo mod
COc1ccc(C)cc1S(=O)(=O)Nc1cccc(Cl)c1	48	0.6	0.5	39	-0.23	0.29
Nc1nonc1-c1noc(COc2ccccc2Cl)n1	28	0.1	0.7	86*	-0.25	0.027
COC(=O)C[C@H]1c2cc(C(F)(F)F)ccc2S(=O)(=O)N1c1ccc(N(C)C)cc1	x	x	x	x	-0.44	x
CCOC(=O)c1cccc(NC(=O)C2CCCN(S(=O)(=O)c3c(C)n[nH]c3C)C2)c1 (stereo not given)	88*	0.3	0.1	66*	-0.28	-0.27
O=C(OC(C(=O)NCc1ccc2c(c1)OCO2)c1ccccc1F)c1ccco1 (stereo not given)	67*	0.5	0.3	46	1.3	-0.076
CCOc1ccc(Cl)cc1S(=O)(=O)n1nnc2ccccc21	-104	0	2*	98*	2.2	0.37
CCOC(=O)C1=C(C)N=c2s/c(=C\c3ccncc3)c(=O)n2C1c1ccc2c(c1)OCO2 (stereo not given)	85*	0.2	0.2	85*	1.6	-1.2
CCOc1ccc(S(=O)(=O)N(CC(=O)N/N=C/c2cccs2)c2ccc(C)cc2)cc1	7	0.5	0.9	53*	-0.027	x
O=C(O)CNc1nc(-c2ccccc2)nc2ccccc12	3	0.5	1	47	1.3	x
COc1ccc(NC(=O)C2CCCN(S(=O)(=O)c3c(C)n[nH]c3C)C2)c(OC)c1 (stereo not given)	30	0.5	0.7	52*	0.94	-0.2
CCOC(=O)C1=C(CSc2nc(C)cc(C)c2C#N)OC(N)=C(C#N)C1c1ccccc1 (stereo not given)	81*	0.3	0.2	75*	0.27	x
CC(=O)Nc1ccc(S(=O)(=O)NC2=C(N3CCN(Cc4ccccc4)CC3)C(=O)c3ccccc3C2=O)cc1	80*	0.2	0.2	76*	x	x
CCn1c(CC(=O)Nc2ccc(C)c(Cl)c2)nnc1SCCOc1ccc(OC)cc1	17	0.9	0.8	12	-1.7	x
NC(=O)CSc1nnc(-c2cc(-c3cccs3)nc3ccccc23)o1	33	1	0.7	1	0.91	x
CCCCOC(=O)CSc1nc2c(cc1C#N)C(=O)CC(C)(C)C2	64*	0.5	0.4	49	-1.3	-0.46
N=c1nc(SCCC(=O)O)ss1	1	1	1	-2	-0.11	-1.7
CCOC(=O)N1CCN(S(=O)(=O)c2ccc(OCC)c3ccccc23)CC1	-32	0.7	1.3	30	0.44	-0.23
CSc1nnc2c(n1)c(C)nn2-c1ccc(C)cc1	x	x	x	x	0.13	x
Cc1ccccc1Cn1ccc(NC(=O)CCSc2nc(-c3ccco3)cc(C(F)(F)F)n2)n1	85*	0.2	0.1	79*	0.14	-0.28
CCOc1ccc(S(=O)(=O)Nc2ccccc2SC)cc1	-90	0.3	1.9	67*	-1.9	x
N#Cc1nc(COc2ccccc2Cl)oc1NCc1ccco1	44	0.8	0.6	20	0.26	x
O=C(NCc1nc2ccccc2[nH]1)C1=C[C@H](C2CCCCC2)C[C@H](OCCCCO)O1	x	x	x	x	1.9*	x
Cn1c(Cn2nnc3ccccc32)nnc1SCC(=O)N1CCc2ccccc21	-4	1.1	1	-7	-0.21	1.1
COC(=O)C(C(=O)Nc1ncccn1)C1CCCCCC1 (stereo not given)	10	0.6	0.9	44	-0.95	-0.97
CCOC(=O)C1CCN(Cc2ccccc2C)CC1	13	0.2	0.9	77*	0.35	x
SMILES	CYP2C9 inh	CYP2C19 activ	CYP2C9 activ	CYP2C19 inhib	hDAT+cocaine	D1 allo mod
Cc1cc(NC(=O)COC(=O)c2ccc(S(=O)(=O)N3CCCc4ccccc43)cc2)no1	66*	0.5	0.3	46	-0.26	0.02
COc1ccc(Cl)cc1NC(=O)CC(C)c1ccccc1 (stereo not given)	-296	0.2	4*	85*	0.71	x
CSc1nncn1/N=C/c1ccc2c(c1)OCO2	2	1	1	2	-0.16	x
COc1ccc(S(=O)(=O)N2Cc3ccccc3CC2C(=O)Nc2nccs2)cc1OC (stereo not given)	69*	0.1	0.3	86*	-0.46	-0.83
CCOC(=O)C1C(=O)OC2(CCOC(C)(C)C2)C1C(=O)OCC (stereo not given)	-17	0.8	1.2	18	-1.3	-1.1
COc1ccc(/C=C/C(=O)NCc2cnn(C)c2C)cc1COc1ccc(Br)cc1	22	0.8	0.8	16	0.14	x
Cc1ccc(NC(=O)CS(=O)Cc2nc(-c3ccc(C)cc3)oc2C)cc1 (stereo not given)	60*	0.6	0.4	36	0.34	x
COc1ccc(C2=NOC(C)(c3nnc(-c4ccncc4)o3)C2)cc1 (stereo not given)	x	x	x	x	-0.32	x
CC(C)C(=O)Nc1ccnc(-c2cccnc2)n1	42	0.2	0.6	76*	-0.19	x
CC(C)OC(=O)CSc1nc2c(c(C3CC=CCC3)c1C#N)CCC2 (stereo not given)	48	0.8	0.5	16	-0.0057	x
COc1ccc(S(=O)(=O)N(CC(=O)N2CCCC2)Cc2ccccc2)cc1	23	0.6	0.8	42	0.22	0.8
CCOC(=O)c1[nH]c2ccc(Br)cc2c1NC(=O)CCN1CCC(C(=O)OCC)CC1	49	0.2	0.5	76*	0.096	-0.5
CCOC(=O)N1c2ccccc2C=CC1OCC (stereo not given)	x	x	x	x	-0.069	x
NC(=O)C(c1ccccc1)c1ncc(C(F)(F)F)cc1Cl (stereo not given)	30	0.8	0.7	18	0.94	x
O=C1C/C(=C/NCc2ccccc2)C(=O)N1	-3	1	1	0	-0.93	-0.44
O=C(CSc1nc2scc(-c3ccco3)c2c(=O)n1-c1ccccc1)NCC1CCCO1 (stereo not given)	71*	0.5	0.3	52*	-0.083	1.1
O=C(COc1ccccc1)N1CCN=C1SCc1cccnc1	10	0.7	0.9	27	0.95	-0.54
N#Cc1nc(COc2ccccc2F)oc1NCCCn1ccnc1	90*	0	0.1	97*	-0.11	0.45
O=C(NCc1ccco1)N1c2ccccc2Sc2ccccc21	58*	0.5	0.4	50*	0.031	-0.95
CCOC(=O)C1CCN(S(=O)(=O)c2cccc(-c3csc(C)n3)c2)CC1	46	0.6	0.5	40	0.27	2.5
